Laboratory results reported in PubChem BioAssay AID624040 (The Scripps Research Institute Molecular Screening Center, 2012).
About 2,100 (0.58%) of roughly 360,000 compounds were called active. Only a selection was taken, and actives are over-represented in it overall. Unmarked numbers belong to inactive results.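 The calls were made as follows: active = inhibition above a per-plate cutoff, the mean of that plate's test compounds plus 3 SD (cut at about 27% in these data); inactive = the rest.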

target: Muscarinic acetylcholine receptor M5 (Homo sapiens) (UniProt P08912); assay: human M5 muscarinic receptor antagonists, primary screen, CHO cells, Fluo-8 calcium fluorescence (AID 624040); conditions: CHO-hM5 cells, ACh EC80, at 3 µM, hits give high values;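 also: 0% = acetylcholine EC80 with DMSO and 100% = DMSO without agonist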
Sequence (P08912 whole entry, looked up): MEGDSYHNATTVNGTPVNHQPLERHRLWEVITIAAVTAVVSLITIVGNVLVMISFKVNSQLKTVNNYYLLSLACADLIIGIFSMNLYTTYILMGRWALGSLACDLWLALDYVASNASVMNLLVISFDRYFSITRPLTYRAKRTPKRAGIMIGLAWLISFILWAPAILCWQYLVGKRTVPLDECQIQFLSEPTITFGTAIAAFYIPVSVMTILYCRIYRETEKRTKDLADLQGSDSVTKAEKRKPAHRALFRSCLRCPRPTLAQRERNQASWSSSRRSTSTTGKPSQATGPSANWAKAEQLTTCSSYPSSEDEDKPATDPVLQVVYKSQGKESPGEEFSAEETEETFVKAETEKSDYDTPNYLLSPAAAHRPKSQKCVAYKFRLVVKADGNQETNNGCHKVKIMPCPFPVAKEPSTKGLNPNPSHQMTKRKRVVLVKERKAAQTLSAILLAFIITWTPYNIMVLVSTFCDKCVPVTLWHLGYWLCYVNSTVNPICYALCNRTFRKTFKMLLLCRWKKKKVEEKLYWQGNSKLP

Compound	inhibition
Cc1cn([C@H]2C[C@H](O)[C@@H](/C=C/C(=O)NCCCc3ccccc3)O2)c(=O)[nH]c1=O	6.27%
Cc1cc2cc(CNC(=O)c3ccc(S(=O)(=O)N4CCOCC4)cc3)ccc2[nH]1	13.1%
O=C(O)C(c1ccccc1)C1(O)CCCCC1 (stereo not given)	-13.2%
Cc1cccc2cc3c(N)c(C(=O)N4CCCc5ccccc54)sc3nc12	28.3% (active)
COc1ccc(CCNC(=O)CCC(=O)NC2CCCCC2)cc1OC	15.9%
Cc1cc(Br)ccc1NC(=O)c1sc2ncn(CC(=O)N3CCN(c4ccccn4)CC3)c(=O)c2c1C	-9.8%
CCc1nc2nc(C)c(NS(=O)(=O)c3ccc4c(c3)CCCC4)c(=O)n2[nH]1	17.6%
N#Cc1ccc(OCCN2C(=O)NC3(CCSC3)C2=O)cc1 (stereo not given)	-5.81%
CCCN(CCc1ccccc1)C1CCc2c(O)cccc2C1 (stereo not given)	2.43%
CC[C@]12c3[nH]c4ccc(Cl)cc4c3CCN1C(=O)[C@@H](CC(=O)NCCCOC)C[C@@H]2C(=O)N1CCN(C(=O)C2CC2)CC1	0.99%
Cc1cc(C(F)(F)F)nn1CC(=O)N1CCCC1	-0.38%
CN(c1ccccc1)S(=O)(=O)c1cccc(C(=O)NNC(=O)c2ccncc2)c1	1.22%
COc1ccccc1CNC(=O)COn1nnc2ccc(S(=O)(=O)N3CCOCC3)cc21	4.42%
COc1ccc(CCNC(=O)CCc2ccccc2O)cc1OC	-1.37%
COc1cc(C(=O)NCc2nnc(SCC(=O)Nc3nc4ccc(C)cc4s3)o2)cc(OC)c1OC	-2.26%
COc1ccccc1NS(=O)(=O)c1ccc(C)c(C(=O)NCC(c2ccco2)N(C)C)c1 (stereo not given)	6.64%
CCN1CCN(C(=O)N[C@@H](C(=O)N[C@@H]2C(=O)N3C(C(=O)O)=C(CSc4nnnn4C)CS[C@H]23)c2ccc(O)cc2)C(=O)C1=O	-7.79%
CCCCC(C(=O)NC(C)(C)C)N(Cc1ccccc1)C(=O)c1snc(C(N)=O)c1N (stereo not given)	-2.14%
Cc1csc(NC(=O)CSc2ccc(-c3ccc(F)cc3)nn2)n1	6.55%
CCOc1ccc(C(C)=O)cc1CSc1nnc(-c2ccncc2)n1CCOC	12%
Cc1ccc(C)c2[nH]c(=O)c(CCNC(=O)c3cccs3)cc12	2.31%
C=CCCN(Cc1ccccc1)S(=O)(=O)c1ccccc1Br	13.3%
COc1ccc(C(C(=O)NCC2CCCO2)N(C(=O)Cn2nnc3ccccc32)c2ccc(NC(C)=O)cc2)cc1OC (stereo not given)	-5.21%

Compound	inhibition
CCC1CCC/C1=N\NC(=O)c1ccc(Cl)cc1 (stereo not given)	27.5% (active)
CC1CC(NC(=O)/C(C#N)=C/c2ccc[nH]2)CC(C)(C)C1 (stereo not given)	1.56%
CCCNC(=O)NCc1ccc(N2CCCC2=O)cc1	-1.94%
Cn1cccc1C(=O)N1CCc2ccccc2C1	-2.44%
CN(C)c1ccc(NC(=S)N(CCc2ccccc2)C2CC(=O)N(c3c(Cl)cccc3Cl)C2=O)cc1 (stereo not given)	-4.62%
O=C(C1CC1)N1N=C2CCCCC2C1(O)C(F)(F)F (stereo not given)	13.2%
S=C(NCCCc1ccccc1)Nc1ccc(Br)cc1	27.8% (active)
N#CCc1ccc(NC(=O)c2ccccc2C(=O)Nc2ccc(CC#N)cc2)cc1	2.31%
CC(C)(C)C(=O)/C(C#N)=C/c1ccc(O)cc1	4.34%
O=C(Cc1ccc(Cl)c(Cl)c1)Nc1ccc(SC(F)F)cc1	33.6% (active)
Cc1ccccc1CSc1nnc(-c2ccccn2)n1N	-0.16%
COc1ccc(S(=O)(=O)NCCOc2ccccc2)cc1F	-2.02%
COc1ccc(CNc2ncnc3ccccc23)cc1	33.8% (active)
CCOc1ccc(OCc2ccc(C(=O)N(C)c3ccccc3)o2)cc1	8.29%
COc1ccc(CNS(=O)(=O)c2cc(-c3cc(C)no3)ccc2C(C)C)cc1	27.2% (active)
COc1cccc(C(O)c2nc(-c3ccc(C)c(C)c3)cs2)c1 (stereo not given)	2.71%
CCOc1ccc(-n2c(N)c(C(=O)NCC3CCCO3)sc2=S)cc1 (stereo not given)	3.05%
COc1cc(OC)c(OC)cc1CN1CCN(C(=O)c2cccc3ccccc23)CC1	4.24%
Cc1ccc(NC(=O)CN(C)CC(=O)Nc2cccc(F)c2)cc1[N+](=O)[O-]	35.5% (active)
Cc1ccccc1NS(=O)(=O)CCCCC(Cl)(Cl)Cl	3.5%
O=C(OCc1nnc(-c2ccccc2)o1)c1ccc2c(c1)C(=O)N(CCc1ccccc1)C2=O	5.45%
CCOc1ccc(Br)cc1CSC(=N)N	30.2% (active)
O=C1NC[C@H](Cc2ccc(O)cc2)N(C[C@@H]2CCCN2C[C@H](Cc2ccccc2)N2C[C@H](Cc3ccccc3)N(CC3CCCCC3)C(=O)C2=O)C1=O	-4.87%

Compound	inhibition
COc1ccc(CC(=O)Nc2nc(-c3ccc(F)c(F)c3)cs2)cc1OC	32.4% (active)
O=C(COc1ccccc1)Nc1cc2c3c(c1)CC(=O)N3CCC2	-0.99%
N#Cc1ccc(COC(=O)Cn2nnc(-c3ccccc3)n2)cc1	1.41%
Nc1c(C(=O)c2cccs2)sc2nsc(SCCN3CCCCC3)c12	47.4% (active)
Cc1ccc(S(=O)(=O)n2oc(=O)c(C3CCCCC3)c2N)cc1	33.2% (active)
O=C(CNC1CCCCC1)NCC1(c2ccccc2)CCCC1	27.1% (active)
CCC(C)(C)NC(=O)c1cc([N+](=O)[O-])ccc1N1CCCCC1	6.53%
COCCn1c(SCC(=O)Nc2cc(OC)ccc2OC)nc2c(c1=O)SC(C)C2 (stereo not given)	3.68%
CCOc1ccc(CCN2C(=S)N([C@@H](CC(C)C)CN3CCC[C@@H]3CN3C(=S)NC[C@@H]3Cc3ccc(O)cc3)C[C@@H]2Cc2ccc(O)cc2)cc1	0.29%
c1cc(-n2cnnn2)ccc1NC1=NCCC1	-8.17%
Nc1c(Cl)cc(-c2csc(N3CCCC3c3nc4cc(Cl)c(Cl)cc4n3CCOCCO)n2)cc1Cl (stereo not given)	15.2%
COc1ccc(OC)c(C2N(c3ccccn3)C(=O)C3CCCN32)c1 (stereo not given)	2.53%
Cc1ccc(C(=O)Nc2c(-c3ccccc3)[nH][nH]c2=O)cc1	-12.3%
COc1ccc(CCNc2nc(C)cc(C)n2)cc1OC	1.9%
COc1ccc(S(=O)(=O)NCCCCOc2ccc(Cl)cc2)cc1	32.2% (active)
C#Cc1ccc([C@@H]2C=C(C(=O)O)O[C@H](OCCCCO)C2)cc1	13.8%
O=C(CCC1CCCCC1)Nc1cc(C(F)(F)F)ccc1N1CCOCC1	10.2%
COc1ccccc1NC(=S)N1CCN(C(c2ccccc2)c2ccccc2)CC1	32.8% (active)
CCCOCC(O)CC(CC)C(=O)NNC(=S)Nc1ccccc1 (stereo not given)	-7.7%
Cc1ccc(-c2noc(CNC(=O)c3ccoc3C)n2)cc1	12.7%
COc1cc(C(=O)N2CCOC23CCN(Cc2ccccc2)CC3)cc(OC)c1OC	4.88%
O=C(c1cc(C(=O)N2CCN(c3ccc(F)cc3)CC2)cc([N+](=O)[O-])c1)N1CCN(c2ccc(F)cc2)CC1	29.5% (active)
Cc1ccc(C(c2nnnn2CS(=O)(=O)c2ccc(C)cc2)N2CCC(C(N)=O)CC2)cc1 (stereo not given)	-9.51%

Compound	inhibition
CCOC(=O)c1ccc(N=C2SC(C(=O)NC)CC(=O)N2CCc2ccccc2)cc1 (stereo not given)	3.02%
COC(=O)CN(C(=S)Nc1ccc(Cl)cc1)C1CC(=O)N(c2ccc(OC)cc2)C1=O (stereo not given)	11.6%
CCOC(=O)c1nc(-c2ccc3c(c2)OCO3)[nH]c1C	3.11%
COc1ccc(NC(=O)CN2C(=O)CSc3ccc(S(=O)(=O)N4CCC(C)CC4)cc32)cc1	-4.66%
N#C/C(=C/c1ccc(N2CCCCC2)o1)C(=O)NCCc1c[nH]c2ccccc12	31.6% (active)
CCOc1cc(C(=O)Nc2ccc(S(=O)(=O)Nc3cnc4ccccc4n3)cc2)cc(OCC)c1OCC	0.97%
O=C(COc1ccc(F)cc1Br)NCC1COc2ccccc2O1 (stereo not given)	-3.52%
CCCCn1nnnc1C(c1ccccc1)N1CCN(c2ccccc2OC)CC1 (stereo not given)	2.03%
O=S(=O)(NCCCc1ccccc1)c1ccc(Br)cc1	6.97%
CC(CN1CCCCC1)c1ccccc1 (stereo not given)	2.28%
O=C(NCc1ccccc1CN1CCCC1)C1CCN(S(=O)(=O)c2ccc(Cl)cc2)CC1	1.2%
CN1CCN(C(=O)C2=C[C@H](c3ccc4c(c3)OCO4)C[C@H](OCc3ccc(CO)cc3)O2)CC1	3.48%
Cc1cccc(C(=O)NCC(=O)OCC(=O)N(C)CC(=O)Nc2ccccc2Cl)c1	9.75%
CC(=O)NC(c1cccs1)c1cc(Br)c2cccnc2c1O (stereo not given)	-3.57%
COC(=O)[C@]12CCCCC=C1N(CCC1=CCCCC1)C(=O)[C@H](CC(=O)N1CCSCC1)C2	1.29%
Cc1ccc(N2CC(C(=O)NCCS(=O)(=O)N3CCN(c4ccccc4)CC3)CC2=O)cc1 (stereo not given)	8.26%
Cc1ccc(S(=O)(=O)N2CCC(N3CCCCCC3)CC2)cc1	6.92%
Cc1cc2cc(CNC(=O)c3cccs3)ccc2[nH]1	97.7% (active)
C#CC(CCN1CCCCC1)(OC)c1ccccc1 (stereo not given)	30.6% (active)
N#CC1(Nc2ccc(-c3ccc(Cl)cc3)cc2)CCCC1	16.1%
COc1ccccc1C(CNC(=O)c1ccc(C)c(S(=O)(=O)N2CCCCC2)c1)N(C)C (stereo not given)	98.7% (active)
